Screen size: about 13,000 compounds; about 3,200 (25%) showed an effect of 50% or more. The list shows a part of the results.
What follows are compounds tested on P. falciparum stage V gametocytes. Details: 48 h, 5 µM; inhibitor.
Set-up: BacTiter-Glo ATP luminescence viability of purified stage V gametocytes in 384-well plates, per cent inhibition versus DMSO

SMILES | % Inhibition [%]
Cc1ccc2nc(-c3ccc(C=CC(=O)NC4CCN(Cc5ccccc5)CC4)cc3)[nH]c2c1 [TCMDC-140401] | 2.225
COc1ccc2nccc([C@@H](O)CN3CCC(NCc4ccc5c(c4)nnn5C(C)C)CC3)c2c1 [TCMDC-141011] | -16.76
COc1c(CN2CCOCC2)cccc1-c1cc2c(-c3ccc(C(=O)O)c(C(C)C)c3)ccnc2[nH]1 [TCMDC-135049] | -0.2517
CCOC(=O)C1=C(C)NC2=C(C(=O)CC(C)(C)C2)C1c1ccc(Br)cc1 (stereo not drawn) [TCMDC-124142] | 9.854
N#Cc1cc([N+](=O)[O-])ccc1-n1nc(C(N)=O)n(Cc2cccc(F)c2)c1=S [TCMDC-134721] | 80.05
NC1=NC(c2ccccc2)(c2ccccn2)C(=O)N1CCCc1ccccc1 (centres unmarked) [TCMDC-136603] | 9.29
Oc1cc(-c2nc(C3(CNCc4ccc(Cl)cc4)CCCCC3)[nH]c2-c2ccncc2)ccc1Cl [TCMDC-141155] | -6.27
CN1CCc2cc(NS(=O)(=O)c3ccc(-c4ccc(Cl)cc4)cc3)c(OCCCN3CCCCC3)cc2CC1 [TCMDC-141754] | 108.9
CCn1c(CN2CCN(Cc3ccccc3)CC2)nc2cc(NC(=O)c3cccs3)ccc21 [TCMDC-125164] | 1.939
Nc1nccc2ccc(Oc3ccncc3)cc12 [TCMDC-136517] | 51.03
N#Cc1ccc(-c2nc3c(N4CCCC4)cccc3n2CCNCc2ccccc2)cc1 [TCMDC-133433] | 30.7
O=C(c1ccccc1)N1COCC(CCN2CCC(N3CCCC3)CC2)(c2ccc(Cl)c(Cl)c2)C1 (centres unmarked) [TCMDC-141760] | 43.61
CCN1CCCC(Nc2ccnc3cc4ccccc4cc23)C1 (centres unmarked) [TCMDC-123499] | 94.14
COc1cccc(C(C)(C)NC[C@@H](O)[C@H](Cc2ccccc2)NC(=O)c2cc(C3CCCC3)cc(N3CCCCS3(=O)=O)c2F)c1 [TCMDC-135510] | 45.23
COc1ccc(CN2CCCC(Nc3ccc(F)c(F)c3)C2)c(O)c1 (centres unmarked) [TCMDC-124607] | 5.364
CC(C)Cc1ccc(N2CCN(CCCCNC(=O)c3ccc(NC(=O)c4ccc(Cl)c(Cl)c4)cc3)CC2)cc1 [TCMDC-138251] | -11.88
O=C(NCc1ccc(Cl)c(Cl)c1)[C@H]1CNCCN1C(=O)c1ccccc1 [TCMDC-141240] | 16.71
OC(CNCc1ccccc1)c1cc(OCc2ccccc2)cc(OCc2ccccc2)c1 (centres unmarked) [TCMDC-132079] | 44.54
CC12CC3CC(C)(C1)CC(Nc1nc(N4CCOCC4)nc4ccccc14)(C3)C2 [TCMDC-123862] | -97.33
COc1cc(OC)c(NC(=O)Nc2ccnc3ccccc23)cc1Cl [TCMDC-139463] | 15
COc1ccc2nccc([C@@H](O)CN3CCC(NC(=O)c4ccc(OC)c(N)c4)CC3)c2c1 [TCMDC-140772] | 8.441
NC(=O)c1ccc(NCC(=O)Nc2cccc(-c3cccc(-c4nc5ccccc5[nH]4)c3)c2)cc1 [TCMDC-132162] | 2.725
NC1CCN(Cc2cccc(-c3ccc(-c4nc5ccccc5[nH]4)s3)c2)C1.O=C(O)C(F)(F)F (stereo not drawn) [TCMDC-133869] | 26.1
COc1cc2c(cc1N1CCN(C)CC1)N(C(=O)Nc1ccc(-c3ccncc3)c(Cl)c1Cl)CC2 [TCMDC-139163] | -33.93

SMILES | % Inhibition [%]
O=C(CNc1ccncc1)c1c[nH]c2ccccc12 [TCMDC-124024] | 4.031
CCS(=O)(=O)Nc1ccc2[nH]cc(C3CCN(CCC4CCN(C(=O)/C=C/c5ccc(Cl)c(Cl)c5)CC4)CC3)c2c1 [TCMDC-139930] | 78.45
O=c1cc(NCCCNCc2ccccc2-c2ccccc2)[nH]c2ccccc12 [TCMDC-139450] | -0.2545
CCN(C1CCCCC1)S(=O)(=O)c1ccc(OC)c(N2CCN(C(=O)C(Cl)(Cl)Cl)CC2)c1 [TCMDC-139319] | 82.34
COc1ccc(Cl)cc1N1CCN(CCCNC(=O)c2ccc(-c3nc4cc(Cl)c(C)cc4[nH]3)s2)CC1 [TCMDC-140032] | 3.429
COc1cccc2cc(C(=O)N[C@@H](CC(C)C)C(=O)N[C@H](/C=N/N(C)C(=O)OC(C)(C)C)CC(=O)OC(C)(C)C)oc12 [TCMDC-136092] | 4.382
COc1ccc(-c2ccc(CNCc3ccccc3)cc2)cc1S(=O)(=O)NCCN1CCCC1 [TCMDC-132230] | 103.5
COc1ccc(S(=O)(=O)N(CC(=O)NN=C(C)c2cccs2)c2cc(C)cc(C)c2)cc1OC [TCMDC-125737] | 0.7472
O=c1cc(NCCCNCc2cc3ccccc3s2)[nH]c2ccccc12 [TCMDC-140234] | -96.03
Cc1ccc(NC(=O)c2cccc(C#N)c2)cc1-c1ccc(C(=O)Nc2ccncc2)cc1 [TCMDC-133697] | -8.671
CC(=NNC(=S)NCCc1ccccn1)c1ccccn1 [TCMDC-137895] | 92.63
COc1ccccc1C(=O)N1CCN(Cc2cccs2)CC1 [TCMDC-139297] | 0.2209
C[C@H](NC(=O)c1c(OC2CN(C(c3ccccc3)c3ccccc3)C2)c(-c2ccccc2)nc2ccccc12)C1CCCCC1 [TCMDC-135543] | -26.28
Nc1nc(N)c2c(n1)CCC(c1ccccc1)C2 (centres unmarked) [TCMDC-137806] | -20.76
O=C(Nc1ccc(C(=O)Oc2cccc3ccccc23)cc1)N[C@@H](Cc1ccc(O)cc1)C(=O)NC1CCN(Cc2ccc(O)cc2)C1 (some centres unmarked) [TCMDC-135360] | -40.07
O=C(NCCCCCN1CCC(c2c[nH]c3ccccc23)CC1)Nc1cccc(Cl)c1 [TCMDC-139167] | 82.38
Cc1ccc(NC(=O)c2ccc(CN3CCCN(Cc4cccc(O)c4)CC3)cc2)cc1 [TCMDC-136398] | -12.68
Cc1nc(N2CCC(C)CC2)c2c3c(sc2n1)CCCC3 [TCMDC-125646] | 3.329
O=C(Nc1cccc(CN2CCCN(Cc3ccc(O)cc3)CC2)c1)c1ccc(-c2ccccc2)cc1 [TCMDC-141850] | 69.39
CN1CCC(COc2ccc(CN3CCC(NC(=O)c4cccc(Cl)c4)CC3)cc2)CC1 [TCMDC-132796] | 95.19
COc1ccc2nccc([C@@H](O)CN3CCC(NC/C=C/c4cccnc4)CC3)c2c1 [TCMDC-140747] | -1.69
CC(Cc1ccc(CN2CCN(Cc3ccccc3)CC2)cc1)NCC(O)c1cccc(C(F)(F)F)c1 (stereo not drawn) [TCMDC-131534] | 42.03
COCCCNc1nc2cc(OC)c(OC)cc2c2nc(-c3ccccc3)nn12 [TCMDC-124408] | 0.2335

From article PMC4552634, “A New Set of Chemical Starting Points with Plasmodium falciparum Transmission-Blocking Potential for Antimalarial Drug Discovery” (PLoS ONE, 2015)
